Source: PubChem (National Center for Advancing Translational Sciences (NCATS))
Cruzain noTriton: cruzain (T. cruzi) inhibition without detergent. Potency, µM, for inactives: max response, negative = inhibition, usual class: inhibitors. hit rate 2.3% among 200,000. P25779. purified cruzain, Z-FR-AMC fluorescence, no detergent;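 further: plate controls were enzyme without inhibitor for no effect and buffer without enzyme for full effect; nearly all actives have a fitted effect of over 40% in size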
Target sequence (P25779 123-467 limits assumed): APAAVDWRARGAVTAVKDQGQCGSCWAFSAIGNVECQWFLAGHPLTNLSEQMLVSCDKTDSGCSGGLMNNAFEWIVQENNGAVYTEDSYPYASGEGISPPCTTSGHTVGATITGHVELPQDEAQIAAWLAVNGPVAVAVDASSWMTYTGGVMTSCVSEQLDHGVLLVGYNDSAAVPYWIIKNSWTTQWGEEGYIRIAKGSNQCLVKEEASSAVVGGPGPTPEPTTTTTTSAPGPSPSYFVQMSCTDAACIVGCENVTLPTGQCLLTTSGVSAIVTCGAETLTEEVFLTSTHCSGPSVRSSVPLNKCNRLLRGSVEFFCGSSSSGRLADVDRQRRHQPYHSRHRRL
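Purified cruzain at 1.5 nM, pre-incubated 15 min with compound at room temperature in 100 mM sodium acetate pH 5.5, 5 mM DTT, 0.00005% Triton X-100. Reaction started with 2 uM Z-FR-AMC; AMC fluorescence increase over 60 s gives rate.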
Cruzain Triton: inhibitors of Trypanosoma cruzi cruzain with detergent; purified cruzain, Z-FR-AMC fluorescence, 0.01% Triton; Potency, µM, without a hit: max response, negative = inhibition, most hits filed as inhibitors; AID 1478; hit rate 0.43% among 200,000;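 further: plate controls were neutral wells for no effect and buffer without enzyme for full effect; nearly all actives have a fitted effect of over 40% in size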
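Sodium acetate buffer (100 mM, pH 5.5) containing 5 mM DTT and 0.01% Triton X-100 hosted 1.5 nM cruzain and test compound for 15 min at room temperature. Cleavage of 2 uM Z-FR-AMC was then tracked by fluorescence.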
An asterisk follows results filed as active; ? = inconclusive. Rows were chosen to be rich in hits. Some 2.5% of all compounds tested hit in one or more screens of this group. The call rests on the fitted dose curve; in most records, active means well fitted curve in the direction sought with a large enough effect; inconclusive means small, poorly fitted or top-dose-only effect, or another doubt; inactive means no such curve, though single readings can be large; an effect the other way counts as inactive or inconclusive. Potency means the concentration at half of the fitted maximal effect.

SMILES	Cruzain noTriton	Cruzain Triton
CCN(C(=O)COC(=O)CNC(=O)c1ccc(C)c(C)c1)C1CCS(=O)(=O)C1 (stereo unspecified)	15.8µM*	25.1µM*
COCCNC(=O)C1(CC(C)C)C=CCN1C(=O)c1ccccc1 (stereo unspecified)	-2.3%	2.2%
CC(C)CCC[C@@H](C)[C@@H]1CC[C@@H]2[C@H]3CC[C@H]4C[C@@H](N)CC[C@@]4(C)[C@@H]3CC[C@]21C	6.6%	-1.6%
CCCn1c(SCC(=O)N2N=C3/C(=C/c4ccc(OC)cc4)CCCC3C2c2ccc(OC)cc2)n[nH]c1=O (stereo unspecified)	14.9%	-11.1%
CC1=C(C(=O)OC2CCCC2)C(c2ccccc2C(F)(F)F)CC(=O)N1 (stereo unspecified)	-0.9%	-3.6%
Cc1nc2nc(CNC(=O)c3cccc(F)c3)nn2c(C)c1CCC(=O)Nc1cccc(Cl)c1	?	-6.8%
Cc1ccccc1NC(=O)Cn1c(=O)n(CCCCCC(=O)NCc2ccc3c(c2)OCO3)c(=O)c2sccc21	-18.6%	-1.8%
CN1CCN(C(c2ccccc2)c2sc3nc(-c4ccco4)nn3c2O)CC1 (stereo unspecified)	-3.4%	-1.5%
OCC1OC([S-])[C@H](O)C(O)C1O.[Au+] (stereo partly specified)	12.1%	3.8%
CCN(CC)CCCNC(=O)c1nn(C)c2c1CS(=O)(=O)c1ccccc1-2	2.6%	-2.8%
COc1ccccc1-c1cn(S(=O)(=O)c2ccc(C)cc2)nc1N	10µM*	-3.4%
COc1ccc(N(CC(=O)Nc2ccc3c(c2)OCO3)S(=O)(=O)c2ccc(F)cc2)cc1	20µM*	-5.2%
CCOc1ccc(N(C(C)C(=O)NCCSc2ccc(Cl)cc2)S(C)(=O)=O)cc1 (stereo unspecified)	?	-10.2%
O=C(CSc1ccc(Cl)cc1)Nc1ccc(NC(=O)c2ccco2)cc1	10µM*	3.7%
Cc1ccccc1Nc1nc(N)c(C(=O)c2ccccc2Cl)s1	?	-8.8%
CC(C)(C)C(=O)OCC(=O)C1CCC2C3CCC4=CC(=O)CCC4(C)C3CCC12C (stereo unspecified)	-2.4%	0.0%
Cc1ccc(C)c(CN2C(=O)C3CCCN3c3ccc(C#N)cc32)c1 (stereo unspecified)	15.8µM*	-5.4%
Cc1ccc2cccc(S(=O)(=O)N3CCN(c4cccc(Cl)c4)CC3)c2n1	-2.3%	-0.5%
COc1ccc(-c2nn3c(-c4ccccn4)nnc3s2)cc1OC	-13.2%	-5.4%
COCOc1ccc(OC)cc1C(=O)/C=C/c1ccc(OC)c(Br)c1	-0.1%	-1.5%
Cc1cccc(CSc2nc3c([nH]c4ccccc43)c(=O)n2C)c1	-14.7%	-0.4%
c1ccc2c(c1)nc(Nc1ccc3c(c1)OCO3)c1nnnn12	25.1µM*	-2.1%
Cc1cc(NC(=O)c2cc(-c3ccccc3C)nc3ccccc23)no1	-14.4%	-6.7%
Cc1cccc(-c2nc(SCC(=O)NCC3CCCO3)c3c(=O)n(C)c(=O)n(C)c3n2)c1 (stereo unspecified)	3.3%	8.7%
O=C1OC(c2ccc(O)c(-c3ccccc3)c2)(c2ccc(O)c(-c3ccccc3)c2)c2c(Cl)c(Cl)c(Cl)c(Cl)c21	-0.7%	1.4%
SMILES	Cruzain noTriton	Cruzain Triton
C=CCNC(=O)c1ccc(-c2nc(-c3ccc(Cl)c(Cl)c3)cs2)cc1	20µM*	3.2%
O=C(Nc1nnc(CCS(=O)(=O)c2ccc(Br)cc2)s1)c1ccc([N+](=O)[O-])cc1	5.01µM*	4.7%
Cc1ccc(Cl)cc1N1CCN(C(=O)c2ccc3c(c2)N(Cc2ccccc2F)C(=O)c2ccccc2S3(=O)=O)CC1	13.6%	1.4%
Cc1[nH]c(=O)[nH]c(=O)c1C1N2CC3(C(C)C)CN1CC(C(C)C)(C2)C3=O (stereo unspecified)	-12.2%	2.0%
O=C(Nc1ccc(OC(F)(F)F)cc1)c1nc2ccccc2nc1N1CCCCC1	4.8%	5.3%
Cc1ccc(SCc2nnc(NC(=O)c3ccccc3)s2)cc1	10µM*	6.5%
COc1ccc(CNC(=O)CN2C(=O)COc3ccc(S(=O)(=O)N4CCCCC4)cc32)cc1	-5.3%	0.4%
COc1ccc(Cl)cc1Nc1ccc2cc(S(=O)(=O)N3CCCCC3)ccc2n1	25.1µM*	-1.0%
CN1CCN(NC(=O)CN2C(=O)/C(=C/c3ccccc3F)SC2=S)CC1	-8.4%	-10.2%
Cc1ccc(C(=O)NCC(=O)OCC(=O)c2ccc3c(c2)OCCO3)cc1C	12.6µM*	12.6µM*
COc1cccc(-c2nc(SCc3cccc(Br)c3)n3[nH]c(=O)cc3n2)c1	4.3%	-0.1%
Cc1nn(C)c2c1c(-c1ccccc1)cc(=O)n2C(C)C(=O)NCCc1ccc(Cl)cc1 (stereo unspecified)	?	-9.7%
Cc1nn2c(C)c(C(=O)NCc3cccc(Br)c3)cnc2c1-c1ccccc1	-0.4%	-7.5%
O=C(NCc1cccc(Cl)c1)c1cc2c(s1)-c1ccccc1SC2	25.1µM*	-6.4%
Cc1ccc(CN(Cc2ccco2)C(=O)c2oc3c(C)c(C)ccc3c2C)cc1	25.1µM*	-11.2%
O=C1C(c2ccc(F)cc2)N(CCc2ccccc2)C(=O)CN1C1CCCCCC1 (stereo unspecified)	-14.1%	0.1%
COc1ccc(CNc2ccccc2)cc1Br	-9.1%	-5.9%
Cc1ccc(Cc2cnc(N3C(=N)SC(c4ccccc4)C3=O)s2)cc1 (stereo unspecified)	?	-0.1%
c1ccc2sc(Nc3nc4cc5c(cc4s3)OCO5)nc2c1	25.1µM*	1.4%
CC1(C)[C@@H]2CC[C@]1(C)[C@@H](OC(=O)/C=C\c1ccccc1)C2	-10.7%	1.0%
Cn1c(N)c(C(=O)COC(=O)c2cc(-c3ccccc3)nc3ccccc23)c(=O)n(Cc2ccccc2)c1=O	12.6µM*	-0.4%
COc1ccc(N(C)S(=O)(=O)c2cccc(C(=O)Nc3ccc(OC)nc3)c2)cc1	8.2%	-2.1%
O=C(Nc1nnc(CSCc2ccc(F)cc2)s1)c1ccc([N+](=O)[O-])cc1	25.1µM*	-4.5%
CCOc1ccc2nc(N3CCCCCC3)sc2c1	-6.2%	-1.3%
Cc1cc(C(=O)CSc2nnc(-c3cccc(F)c3)n2N)c(C)n1Cc1ccc2c(c1)OCO2	20µM*	-0.1%
SMILES	Cruzain noTriton	Cruzain Triton
Cc1ccc(C(=O)C(C)CN2CCCCC2)cc1 (stereo unspecified)	-14.8%	0.8%
O=C(Nc1ccccc1N1CCCC1)c1cccc(-c2cc3ccccc3oc2=O)c1	25.1µM*	-3.6%
COc1ccc(NC(=O)c2ccccc2NC(=O)CSc2ccc(Cl)cc2)cc1	12.6µM*	8.6%
O=C(Nc1nnc(SCc2ccc(F)cc2)s1)c1ccco1	-17.2%	1.5%
COc1ccc(Oc2ncc3nc(C)c(=O)n(Cc4cccs4)c3n2)cc1	13.0%	-5.8%
Cc1ccc(C(C)C)c(OCCCn2c(=O)oc3ccccc32)c1	-17.1%	-6.7%
CC1CCc2nc(NC(=O)c3ccc(S(=O)(=O)N4CCCc5ccccc54)cc3)sc2C1 (stereo unspecified)	7.94µM*	-4.6%
CC(C)CC(=O)NC(=S)Nc1nc(-c2ccc(Cl)cc2)cs1	?	-6.1%
CCOC(=O)C1CCC(CN(Cc2ccc(OC)cc2)S(=O)(=O)c2ccc(F)c(C(=O)Nc3ccc(C)c(C)c3)c2)CC1 (stereo unspecified)	-19.2%	0.8%
CCOc1ccc(C2=NNC(c3cccs3)=Nc3ccc(OC)cc32)cc1	?	-12.1%
O=C(c1cnccn1)N1CCC2(CC1)CCN(c1ccccc1)CC2	-3.6%	-0.6%
Cc1ccc2nc(SC(C)C(=O)NC3CCCc4ccccc43)[nH]c2c1 (stereo unspecified)	-9.0%	10µM*
Cc1c(C(=O)NCCN(C)C)oc2c1-c1nn(Cc3ccccc3Cl)cc1CC2	29.3%	1.4%
COc1ccccc1NC(=O)CSc1ncc2c(n1)-c1ccccc1N(Cc1ccccc1C)S2(=O)=O	7.94µM*	-0.1%
CCOc1ccc2c(c1)c(=O)c(S(=O)(=O)c1ccccc1)cn2CC(=O)Nc1ccccc1OC	-18.0%	-3.7%
